According to the supplement of paper PMC11006884:
The full data set covers some 6,500 targets. This sample favours those with a hit. About 2% of all pairs of compound and target were hits. Unmarked numbers belong to inactive results.

These targets were tested with COC(=O)C#Cc1ccccc1 [methyl 3-phenylpropiolate] (assay: log2 ratio of iodoacetamide-alkyne labeling of the cysteine site, DMSO over compound (competition); higher = stronger covalent engagement of the cysteine by the compound, active = 1 or more). Conditions: 500 µM; treatment time 1 h; system: HEK293T cell lysate.
Method in brief: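 HEK293T lysate at 2 mg/mL was treated with vehicle or electrophile (500 µM) for 1 h at ambient temperature, then labelled with iodoacetamide alkyne (1 h), clicked to sCIP-TMT reagents, pooled, digested with trypsin overnight at 37 °C, enriched on streptavidin and eluted with acid. Peptides were analysed by Orbitrap Eclipse LC-MS/MS with FAIMS and quantified in FragPipe, using duplicate channels and three replicates, with cysteines quantified in only one replicate excluded. The log2 competition ratio for each cysteine is the mean control-channel reporter intensity divided by the mean compound-channel reporter intensity.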

UniProt Q9NTI5, sequence (Q9NTI5 whole entry): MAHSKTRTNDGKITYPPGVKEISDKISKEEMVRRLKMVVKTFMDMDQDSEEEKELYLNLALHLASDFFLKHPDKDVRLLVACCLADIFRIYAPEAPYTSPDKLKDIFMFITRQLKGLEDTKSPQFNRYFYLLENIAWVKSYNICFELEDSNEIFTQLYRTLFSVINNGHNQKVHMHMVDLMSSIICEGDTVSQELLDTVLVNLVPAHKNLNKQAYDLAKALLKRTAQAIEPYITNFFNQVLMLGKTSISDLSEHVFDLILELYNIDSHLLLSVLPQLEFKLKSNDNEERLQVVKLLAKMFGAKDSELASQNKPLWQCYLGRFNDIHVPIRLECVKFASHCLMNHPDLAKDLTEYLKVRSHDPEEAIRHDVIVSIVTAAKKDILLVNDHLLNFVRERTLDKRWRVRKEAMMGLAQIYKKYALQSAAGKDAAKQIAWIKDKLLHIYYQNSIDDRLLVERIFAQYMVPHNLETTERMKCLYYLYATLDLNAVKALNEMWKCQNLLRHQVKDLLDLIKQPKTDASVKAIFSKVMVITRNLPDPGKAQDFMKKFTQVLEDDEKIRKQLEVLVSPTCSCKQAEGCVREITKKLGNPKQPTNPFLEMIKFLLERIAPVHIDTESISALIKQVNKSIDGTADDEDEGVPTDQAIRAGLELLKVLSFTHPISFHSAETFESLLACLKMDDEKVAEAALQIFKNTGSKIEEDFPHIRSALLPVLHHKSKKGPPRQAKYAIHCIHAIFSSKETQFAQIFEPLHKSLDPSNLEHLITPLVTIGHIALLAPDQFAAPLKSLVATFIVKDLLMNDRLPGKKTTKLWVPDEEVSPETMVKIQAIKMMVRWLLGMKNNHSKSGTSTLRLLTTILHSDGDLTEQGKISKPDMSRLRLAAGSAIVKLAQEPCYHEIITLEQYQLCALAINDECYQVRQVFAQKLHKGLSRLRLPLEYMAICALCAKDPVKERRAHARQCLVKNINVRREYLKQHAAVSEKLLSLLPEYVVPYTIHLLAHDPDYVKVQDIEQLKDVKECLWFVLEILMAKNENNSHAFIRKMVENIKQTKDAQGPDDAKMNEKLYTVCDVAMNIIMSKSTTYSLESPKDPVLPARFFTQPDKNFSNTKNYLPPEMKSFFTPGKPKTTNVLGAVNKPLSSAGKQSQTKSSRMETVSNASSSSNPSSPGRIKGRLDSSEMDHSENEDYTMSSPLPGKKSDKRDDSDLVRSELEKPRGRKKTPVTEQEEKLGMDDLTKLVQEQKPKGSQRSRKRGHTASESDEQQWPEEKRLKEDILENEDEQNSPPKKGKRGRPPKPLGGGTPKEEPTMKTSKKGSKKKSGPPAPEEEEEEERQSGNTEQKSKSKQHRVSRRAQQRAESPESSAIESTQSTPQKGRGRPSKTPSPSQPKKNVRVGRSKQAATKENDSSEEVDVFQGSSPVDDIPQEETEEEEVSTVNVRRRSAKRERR
UniProt Q9Y2D4, sequence (Q9Y2D4 whole entry, looked up): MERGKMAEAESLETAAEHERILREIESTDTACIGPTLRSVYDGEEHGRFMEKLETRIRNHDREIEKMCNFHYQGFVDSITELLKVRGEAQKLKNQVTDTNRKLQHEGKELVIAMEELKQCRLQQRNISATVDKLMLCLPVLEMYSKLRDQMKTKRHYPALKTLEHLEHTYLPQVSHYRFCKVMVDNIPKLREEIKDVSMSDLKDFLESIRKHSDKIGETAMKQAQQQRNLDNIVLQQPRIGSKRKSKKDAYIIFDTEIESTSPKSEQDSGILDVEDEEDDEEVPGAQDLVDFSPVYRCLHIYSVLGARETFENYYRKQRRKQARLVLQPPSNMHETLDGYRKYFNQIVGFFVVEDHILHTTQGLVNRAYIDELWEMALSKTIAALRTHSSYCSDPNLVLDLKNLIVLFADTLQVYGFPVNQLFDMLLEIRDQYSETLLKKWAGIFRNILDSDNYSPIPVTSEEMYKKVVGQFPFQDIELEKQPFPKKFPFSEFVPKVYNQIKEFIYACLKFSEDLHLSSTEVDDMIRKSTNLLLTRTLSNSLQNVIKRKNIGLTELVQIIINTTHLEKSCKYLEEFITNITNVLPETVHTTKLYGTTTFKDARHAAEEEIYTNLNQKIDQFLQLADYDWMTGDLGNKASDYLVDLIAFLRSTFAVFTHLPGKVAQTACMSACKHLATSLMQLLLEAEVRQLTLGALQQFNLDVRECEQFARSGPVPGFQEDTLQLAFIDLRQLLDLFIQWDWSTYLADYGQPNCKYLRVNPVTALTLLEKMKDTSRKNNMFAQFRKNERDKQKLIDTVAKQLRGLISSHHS
UniProt Q9UDR5, sequence (Q9UDR5 whole entry, looked up): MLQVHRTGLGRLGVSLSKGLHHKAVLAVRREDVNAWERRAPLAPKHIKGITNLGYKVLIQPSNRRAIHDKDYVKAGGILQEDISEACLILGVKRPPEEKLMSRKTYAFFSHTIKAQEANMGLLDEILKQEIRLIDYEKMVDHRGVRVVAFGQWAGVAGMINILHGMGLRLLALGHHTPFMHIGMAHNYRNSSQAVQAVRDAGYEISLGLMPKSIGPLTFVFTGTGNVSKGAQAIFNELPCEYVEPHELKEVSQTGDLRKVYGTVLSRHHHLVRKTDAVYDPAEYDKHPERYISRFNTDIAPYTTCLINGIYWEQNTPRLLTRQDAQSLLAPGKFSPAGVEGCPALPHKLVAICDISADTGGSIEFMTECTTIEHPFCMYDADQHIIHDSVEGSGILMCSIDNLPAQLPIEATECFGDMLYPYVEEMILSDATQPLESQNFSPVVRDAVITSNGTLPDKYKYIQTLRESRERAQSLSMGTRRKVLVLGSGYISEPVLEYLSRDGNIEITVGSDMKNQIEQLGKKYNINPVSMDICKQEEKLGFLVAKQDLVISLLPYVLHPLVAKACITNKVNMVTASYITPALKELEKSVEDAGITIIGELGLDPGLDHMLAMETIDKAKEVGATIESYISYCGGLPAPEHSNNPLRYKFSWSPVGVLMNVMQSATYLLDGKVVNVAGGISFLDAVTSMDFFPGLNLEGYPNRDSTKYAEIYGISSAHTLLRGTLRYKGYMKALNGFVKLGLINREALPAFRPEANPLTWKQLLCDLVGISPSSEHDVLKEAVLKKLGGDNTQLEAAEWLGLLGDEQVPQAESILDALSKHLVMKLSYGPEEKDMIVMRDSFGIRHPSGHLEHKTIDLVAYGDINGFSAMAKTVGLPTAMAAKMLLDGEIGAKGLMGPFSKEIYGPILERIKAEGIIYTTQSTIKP
UniProt Q9C0C9, sequence (Q9C0C9 whole entry, looked up): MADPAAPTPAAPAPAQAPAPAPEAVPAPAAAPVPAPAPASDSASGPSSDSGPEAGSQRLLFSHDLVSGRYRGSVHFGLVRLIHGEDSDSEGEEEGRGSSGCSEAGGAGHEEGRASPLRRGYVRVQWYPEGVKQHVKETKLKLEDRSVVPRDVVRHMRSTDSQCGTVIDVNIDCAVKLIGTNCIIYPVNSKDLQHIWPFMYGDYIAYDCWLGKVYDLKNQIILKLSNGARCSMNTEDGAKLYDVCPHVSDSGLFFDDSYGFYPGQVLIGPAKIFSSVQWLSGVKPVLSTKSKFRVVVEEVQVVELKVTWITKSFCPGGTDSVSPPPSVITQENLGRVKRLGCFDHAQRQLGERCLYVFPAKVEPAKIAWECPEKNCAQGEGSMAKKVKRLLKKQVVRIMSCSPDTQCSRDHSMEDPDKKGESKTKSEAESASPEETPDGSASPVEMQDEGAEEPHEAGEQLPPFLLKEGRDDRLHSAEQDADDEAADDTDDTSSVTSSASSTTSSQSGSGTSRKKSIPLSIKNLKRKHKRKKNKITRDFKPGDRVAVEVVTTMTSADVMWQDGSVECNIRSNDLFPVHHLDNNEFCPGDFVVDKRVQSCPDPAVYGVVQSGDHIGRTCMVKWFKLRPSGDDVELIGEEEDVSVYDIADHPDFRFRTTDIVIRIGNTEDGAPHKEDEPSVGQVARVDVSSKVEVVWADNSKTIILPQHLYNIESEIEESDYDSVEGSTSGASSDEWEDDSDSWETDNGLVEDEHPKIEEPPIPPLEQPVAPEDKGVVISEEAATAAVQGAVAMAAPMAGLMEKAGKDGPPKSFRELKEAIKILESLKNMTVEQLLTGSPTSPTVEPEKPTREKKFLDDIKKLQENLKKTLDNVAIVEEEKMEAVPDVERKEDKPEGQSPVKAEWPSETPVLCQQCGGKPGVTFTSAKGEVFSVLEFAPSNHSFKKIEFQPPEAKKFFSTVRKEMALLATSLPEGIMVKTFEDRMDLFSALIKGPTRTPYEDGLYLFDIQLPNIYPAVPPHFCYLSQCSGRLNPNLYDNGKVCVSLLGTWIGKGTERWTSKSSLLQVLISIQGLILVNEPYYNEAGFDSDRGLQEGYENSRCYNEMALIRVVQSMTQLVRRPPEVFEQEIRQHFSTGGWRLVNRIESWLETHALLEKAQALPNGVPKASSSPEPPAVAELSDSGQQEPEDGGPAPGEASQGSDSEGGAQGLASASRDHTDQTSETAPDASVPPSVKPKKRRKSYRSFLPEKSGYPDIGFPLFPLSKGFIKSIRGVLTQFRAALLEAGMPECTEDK
UniProt Q9H3H3, sequence (Q9H3H3 whole entry, looked up): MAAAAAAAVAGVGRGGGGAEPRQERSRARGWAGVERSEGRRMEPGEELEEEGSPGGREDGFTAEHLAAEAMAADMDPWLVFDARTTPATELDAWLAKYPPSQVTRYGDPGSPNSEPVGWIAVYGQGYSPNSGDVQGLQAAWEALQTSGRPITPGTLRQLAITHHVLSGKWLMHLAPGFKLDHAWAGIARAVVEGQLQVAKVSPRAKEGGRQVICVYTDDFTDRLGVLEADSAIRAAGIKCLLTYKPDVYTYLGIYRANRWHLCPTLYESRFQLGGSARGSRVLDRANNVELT
UniProt Q9HB71, sequence (Q9HB71 whole entry): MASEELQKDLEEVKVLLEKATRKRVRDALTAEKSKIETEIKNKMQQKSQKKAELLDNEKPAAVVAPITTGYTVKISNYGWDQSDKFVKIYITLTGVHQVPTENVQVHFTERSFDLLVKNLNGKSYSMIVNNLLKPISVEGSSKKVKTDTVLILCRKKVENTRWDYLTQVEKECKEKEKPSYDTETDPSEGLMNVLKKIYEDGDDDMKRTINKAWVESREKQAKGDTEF

Question: MRPS18C C90 (UniProt Q9Y3D5) was tested. Which “log2 ratio of iodoacetamide-alkyne labeling” value (“log2 ratio” below) did it give?
Answer: 0.167

Question: For NOSIP C185 (UniProt Q9Y314), which “log2 ratio” value is on record?
Answer: 0.25

Question: EIF2B3 C64 (UniProt Q9NR50) was tested. Which “log2 ratio” value did it give?
Answer: 0.548

Question: UniProt Q9NUQ3_C56 was tested. Which “log2 ratio” value did it give?
Answer: 1.97 (active)

Question: How did the “log2 ratio” value turn out when ITSN2 C810 (UniProt Q9NZM3) was run?
Answer: 0.0149

Question: How did the “log2 ratio” value turn out when AASS C87 (UniProt Q9UDR5) was run?
Answer: 0.102

Question: UniProt Q9H1B7_C385 was tested. Which “log2 ratio” value did it give?
Answer: 0.164

Question: With UniProt Q9BVS4_C449 as the target, how does the “log2 ratio” value read?
Answer: 1.18 (active)

Question: For CPSF3 C655 (UniProt Q9UKF6), which “log2 ratio” value is on record?
Answer: 0.293

Question: With UniProt Q9NWR8_C324 as the target, how does the “log2 ratio” value read?
Answer: 1.65 (active)

Question: For ANKFY1 C675 (UniProt Q9P2R3), which “log2 ratio” value is on record?
Answer: 0.216

Question: FAM120A C531 (UniProt Q9NZB2) was tested. Which “log2 ratio” value did it give?
Answer: 1.68 (active)

Question: With ITSN2 C1194 (UniProt Q9NZM3) as the target, how does the “log2 ratio” value read?
Answer: -0.296

Question: How did the “log2 ratio” value turn out when KIDINS220 C412 (UniProt Q9ULH0) was run?
Answer: 0.0082

Question: AIM1 C976 (UniProt Q9Y4K1) was tested. Which “log2 ratio” value did it give?
Answer: 0.347

Question: For UniProt Q9Y5J5_C87, which “log2 ratio” value is on record?
Answer: 0.486

Question: UniProt Q9NV64_C29 was tested. Which “log2 ratio” value did it give?
Answer: 1.11 (active)

Question: For EXOC6B C68 (UniProt Q9Y2D4), which “log2 ratio” value is on record?
Answer: -0.0384

Question: For UBE2O C598 (UniProt Q9C0C9), which “log2 ratio” value is on record?
Answer: 0.166

Question: With TPX2 C145 (UniProt Q9ULW0) as the target, how does the “log2 ratio” value read?
Answer: 0.384

Question: With PPME1 C381 (UniProt Q9Y570) as the target, how does the “log2 ratio” value read?
Answer: 1.48 (active)

Question: How did the “log2 ratio” value turn out when PDS5B C1069 (UniProt Q9NTI5) was run?
Answer: 0.199

Question: Which “log2 ratio” value does the source give for ZYG11B C643 (UniProt Q9C0D3) here?
Answer: 0.222

Question: For FAM120A C279 (UniProt Q9NZB2), which “log2 ratio” value is on record?
Answer: -0.00137

Question: MBD1 C57 (UniProt Q9UIS9) was tested. Which “log2 ratio” value did it give?
Answer: 0.0108

Question: NCDN C3 (UniProt Q9UBB6) was tested. Which “log2 ratio” value did it give?
Answer: 1.66 (active)

Question: For COPS7A C110 (UniProt Q9UBW8), which “log2 ratio” value is on record?
Answer: 0.0698

Question: With STUB1 C199 (UniProt Q9UNE7) as the target, how does the “log2 ratio” value read?
Answer: 0.493

Question: For ANAPC1 C1412 (UniProt Q9H1A4), which “log2 ratio” value is on record?
Answer: 0.0508

Question: With MAGED2 C516 (UniProt Q9UNF1) as the target, how does the “log2 ratio” value read?
Answer: 0.293

Question: With NUDT5 C76 (UniProt Q9UKK9) as the target, how does the “log2 ratio” value read?
Answer: 0.157

Question: Which “log2 ratio” value does the source give for FAM120A C892 (UniProt Q9NZB2) here?
Answer: 1.45 (active)

Question: How did the “log2 ratio” value turn out when MACF1 C5049 (UniProt Q9UPN3) was run?
Answer: 0.311

Question: UniProt Q9NVH0_C284 was tested. Which “log2 ratio” value did it give?
Answer: 0.123

Question: With POLE4 C84 (UniProt Q9NR33) as the target, how does the “log2 ratio” value read?
Answer: -0.0179

Question: Which “log2 ratio” value does the source give for C11orf68 C222 (UniProt Q9H3H3) here?
Answer: 0.528

Question: BCLAF1 C688 (UniProt Q9NYF8) was tested. Which “log2 ratio” value did it give?
Answer: 0.524

Question: With UniProt Q9NWY4_C17 as the target, how does the “log2 ratio” value read?
Answer: 0.873

Question: How did the “log2 ratio” value turn out when CACYBP C173 (UniProt Q9HB71) was run?
Answer: 0.182
